# This is part of a sample that, as a whole, favours compounds with a hit. Of some 79,000 tested, about 15% had one in any assay. Values without a mark were called inactive. The source made the active and inactive calls. Rule as the data show it: active = growth inhibition above about 70%; inactive = the rest.
# Assays:
# [1] = NCI Yeast Anticancer Drug Screen. Data for the rad52 strain (AID 147);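 also: 0% = growth of vehicle-treated control cultures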; details: S. cerevisiae rad52 mutant growth inhibition, stronger effect = higher value
# Outline: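 Inhibition of yeast growth, referenced to vehicle controls, was the measured output for a strain with defective DNA damage repair.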
# [2] = NCI Yeast Anticancer Drug Screen. Data for the wt1 strain (AID 149);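 also: 0% = growth of vehicle-treated wt1 cultures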; details: S. cerevisiae wt1 strain (SPY 50644) growth inhibition, stronger effect = higher value
# Outline: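 wt1 strain grown with compound or vehicle; inhibition taken from the growth difference.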
# [3] = NCI Yeast Anticancer Drug Screen. Data for the rad50EPP+ strain (AID 151);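 also: 0% = growth of vehicle-treated control cultures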; details: S. cerevisiae rad50 mutant strain, stronger effect = higher value
# Outline: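 Genetically defined yeast (rad50EPP+, DNA damage repair alteration) is grown with compound, and inhibition of growth is expressed relative to vehicle-treated controls.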
# [4] = NCI Yeast Anticancer Drug Screen. Data for the rad50 strain (AID 155);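 also: 0% = growth of vehicle-only cultures of the same strain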; details: S. cerevisiae rad50 strain growth inhibition, stronger effect = higher value
# Outline: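 DNA repair mutant yeast, compound exposure, growth read-out; inhibition is taken relative to vehicle.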
# [5] = NCI Yeast Anticancer Drug Screen. Data for the mec2-1 strain (AID 157); details: S. cerevisiae mec2-1 strain, stronger effect = higher value
# Outline: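 Each compound was tested on mec2-1 yeast, a strain altered in DNA damage repair or cell cycle control. Growth inhibition is reported relative to vehicle.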
# [6] = NCI Yeast Anticancer Drug Screen. Data for the rad14 strain (AID 159);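 also: 0% = growth of vehicle-treated control cultures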; details: S. cerevisiae rad14 strain growth inhibition, stronger effect = higher value
# Outline: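 DNA repair-defective yeast, compound-exposed; % growth inhibition derived by comparison with vehicle-treated controls.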
# [7] = NCI Yeast Anticancer Drug Screen. Data for the sgs1 mgt1 strain (AID 161);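 also: 0% = growth of cultures given vehicle only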; details: S. cerevisiae sgs1 mgt1 strain, stronger effect = higher value
# Outline: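 Read-out: growth inhibition vs vehicle controls. Cells: mutant yeast strain deficient in DNA damage repair.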
# [8] = NCI Yeast Anticancer Drug Screen. Data for the CLN2oe strain (AID 163);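 also: 0% = growth of vehicle-only control cultures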; details: S. cerevisiae CLN2oe strain, stronger effect = higher value
# Outline: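 First, the altered yeast strain was treated with each compound; second, its growth was measured; finally, inhibition was derived by comparison with vehicle controls.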
# [9] = NCI Yeast Anticancer Drug Screen. Data for the cln2 rad14 strain (AID 165);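 also: 0% = growth equal to vehicle treated cultures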; details: S. cerevisiae cln2 rad14 strain, stronger effect = higher value
# Outline: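 Test compounds were added to cln2 rad14 yeast cultures; inhibition of growth was then determined by comparison with vehicle treatment.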
# [10] = NCI Yeast Anticancer Drug Screen. Data for the bub3 strain (AID 167); details: S. cerevisiae bub3 mutant strain, stronger effect = higher value
# Outline: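 In this screen, a yeast mutant lacking normal mitotic checkpoint function is challenged with compound. Relative growth versus vehicle gives the inhibition value.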
# [11] = NCI Yeast Anticancer Drug Screen. Data for the mlh1 strain (AID 171);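 also: 0% = growth of vehicle-treated control cultures of the same strain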; details: S. cerevisiae mlh1 strain growth inhibition, stronger effect = higher value
# Outline: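 Inhibition values reflect reduced yeast growth in the presence of compound, referenced to vehicle controls, using a strain chosen for its alteration in DNA repair or cell cycle control.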
# [12] = NCI Yeast Anticancer Drug Screen. Data for the rad18 strain (AID 177); details: S. cerevisiae rad18 mutant growth inhibition, stronger effect = higher value
# Outline: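 Steps: expose repair-mutant yeast to compound; measure growth; express as inhibition relative to vehicle control.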
# [13] = at 5.0 µM (retest, dose inferred, filed as 0.5)
# [14] = at 50.0 µM (retest, dose inferred, filed as 5.0)
structure (smiles),measurement,setting,value
COc1ccc(N2C(=O)CC(Cl)C2=O)cc1 (stereo not given),growth inhibition,[1]; at 1.2 µM,-10%
same,growth inhibition,[1]; at 3.7 µM,-9%
same,growth inhibition,[1]; at 11.0 µM,10%
same,growth inhibition,[1]; at 33.0 µM,80% (active)
same,growth inhibition,[1]; at 100.0 µM,99% (active)
same,growth inhibition,[2]; at 1.2 µM,-1%
same,growth inhibition,[2]; at 3.7 µM,10%
same,growth inhibition,[2]; at 11.0 µM,16%
same,growth inhibition,[2]; at 33.0 µM,70% (active)
same,growth inhibition,[2]; at 100.0 µM,100% (active)
same,growth inhibition,[3]; at 1.2 µM,-9%
same,growth inhibition,[3]; at 3.7 µM,-18%
same,growth inhibition,[3]; at 11.0 µM,22%
same,growth inhibition,[3]; at 33.0 µM,66%
same,growth inhibition,[3]; at 100.0 µM,99% (active)
same,growth inhibition,[4]; at 1.2 µM,-16%
same,growth inhibition,[4]; at 3.7 µM,-11%
same,growth inhibition,[4]; [13],-128%
same,growth inhibition,[4]; at 11.0 µM,15%
same,growth inhibition,[4]; at 33.0 µM,79% (active)
same,growth inhibition,[4]; [14],96% (active)
same,growth inhibition,[4]; at 50.0 µM,99.2% (active)
same,growth inhibition,[4]; at 100.0 µM,99% (active)
same,growth inhibition,[5]; at 1.2 µM,-7%
same,growth inhibition,[5]; at 3.7 µM,-5%
same,growth inhibition,[5]; [13],-44%
same,growth inhibition,[5]; at 11.0 µM,-6%
same,growth inhibition,[5]; at 33.0 µM,64%
same,growth inhibition,[5]; [14],36%
same,growth inhibition,[5]; at 50.0 µM,99.5% (active)
same,growth inhibition,[5]; at 100.0 µM,100% (active)
same,growth inhibition,[6]; at 1.2 µM,-6%
same,growth inhibition,[6]; at 3.7 µM,1%
same,growth inhibition,[6]; at 11.0 µM,13%
same,growth inhibition,[6]; at 33.0 µM,98% (active)
same,growth inhibition,[6]; at 100.0 µM,100% (active)
same,growth inhibition,[7]; [13],-56%
same,growth inhibition,[7]; [14],59%
same,growth inhibition,[7]; at 50.0 µM,95.5% (active)
same,growth inhibition,[8]; at 1.2 µM,-12%
same,growth inhibition,[8]; at 3.7 µM,-12%
same,growth inhibition,[8]; at 11.0 µM,-12%
same,growth inhibition,[8]; at 33.0 µM,0%
same,growth inhibition,[8]; at 100.0 µM,78% (active)
same,growth inhibition,[9]; [13],-60%
same,growth inhibition,[9]; [14],8%
same,growth inhibition,[9]; at 50.0 µM,97% (active)
same,growth inhibition,[10]; at 1.2 µM,-15%
same,growth inhibition,[10]; at 3.7 µM,-8%
same,growth inhibition,[10]; [13],-75%
same,growth inhibition,[10]; at 11.0 µM,1%
same,growth inhibition,[10]; at 33.0 µM,92% (active)
same,growth inhibition,[10]; [14],69%
same,growth inhibition,[10]; at 50.0 µM,97.9% (active)
same,growth inhibition,[10]; at 100.0 µM,100% (active)
same,growth inhibition,[11]; at 1.2 µM,-14%
same,growth inhibition,[11]; at 3.7 µM,-10%
same,growth inhibition,[11]; at 11.0 µM,-10%
same,growth inhibition,[11]; at 33.0 µM,40%
same,growth inhibition,[11]; at 100.0 µM,100% (active)
same,growth inhibition,[12]; at 1.2 µM,-12%
same,growth inhibition,[12]; at 3.7 µM,-10%
same,growth inhibition,[12]; at 11.0 µM,1%
same,growth inhibition,[12]; at 33.0 µM,38%
same,growth inhibition,[12]; at 100.0 µM,99% (active)
